Experimental data: PubChem BioAssay (NCI)
This is part of a sample that, as a whole, favours compounds with a hit. Of some 83,000 tested, about 20% had one in any assay.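 Interpretation: 100, growth as untreated; towards 0, rising growth inhibition; 0, no net growth; 0 to -100, cell death. Compounds scoring below 10 were considered active.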 Unmarked numbers belong to inactive results. Calls of active or inactive are those of the source.

Key:
Test in all cases: NCI-60 one-dose screen, 48 h (100 = growth as untreated, 0 = no growth, -100 = all killed)
Conditions in all cases: 10 µM unless noted
T-47D breast = system: T-47D breast
BT-549 breast = system: BT-549 breast
MDA-MB-435 melanoma = system: MDA-MB-435 melanoma
SW-620 colon = system: SW-620 colon
MCF7 breast = system: MCF7 breast
HCT-116 colon = system: HCT-116 colon
HCC-2998 colon = system: HCC-2998 colon
KM12 colon = system: KM12 colon

Compound	growth (T-47D breast)	growth (BT-549 breast)	growth (MDA-MB-435 melanoma)	growth (SW-620 colon)	growth (MCF7 breast)	growth (HCT-116 colon)	growth (HCC-2998 colon)	growth (KM12 colon)
O=C1c2cc3c(cc2-c2c1c1ccc(Cl)cc1c(=O)n2CCCN1CCOCC1)OCO3	28.6%	59.6%	85.4%	57.2%	18.5%	56.3%	74.4%	75.2%
Cc1ccccc1COc1ccc(-c2ccnn2-c2ccc(Cl)cc2)cc1	65.4%	75%	0.81% (active)	29.7%	31.9%	38.1%	89.1%	50.7%
Cn1c(NCCc2ccc(O)c(O)c2)nc2c1c(=O)n(Cc1ccc(Br)cc1)c(=O)n2C	53.3%	73%	79%	81.4%	80%	67.4%	94%	76%
CN(C)c1ccc(N=Nc2ccccn2)c(O)c1	31.4%	37%	33.1%	26.5%	17.3%	24.7%	33.6%	24.5%
COc1cccc(Nc2nc(SC)nc(-c3cccc([N+](=O)[O-])c3)c2C#N)c1	62.4%	96.1%	80.9%	75%	72.9%	28.2%	95.3%	98.4%
C=CC(COC(c1ccccc1)(c1ccccc1)c1ccccc1)N(CC)CC (stereo not drawn)	54.8%	81.5%	61.2%	51.3%	33.4%	35.9%	63%	54.6%
Nc1n[nH]c2ccc([C@@H]3Nc4ccc5cn[nH]c5c4[C@H]4C5CCC(C5)[C@@H]34)cc12 (stereo partly drawn)	57.5%	20.9%	-47.7% (active)	19%	15.2%	12.9%	24.3%	17.6%
N#Cc1c(-c2ccc(Cl)cc2)nc(N/N=C/c2cccc(Br)c2)nc1N1CCOCC1	67.5%	101%	104%	31.5%	72.5%	61.5%	96.1%	94.9%
COc1ccc(-c2nc3ccc(-c4nc5ccc(N6CCN(c7ccccc7)CC6)cc5[nH]4)cc3[nH]2)cc1OC	-36.4% (active)	52.9%	-3.15% (active)	-32.7% (active)	-85.3% (active)	-100% (active)	-53.6% (active)	4.37% (active)
COc1ccc(-c2cc(NC(=O)Nc3ccc4ncsc4c3)no2)cc1	86.6%	106%	105%	105%	84.6%	102%	103%	100%
COc1ccc(-c2nn(-c3ccc(Cl)cc3)cc2-c2nc3ccccc3[nH]2)cc1	87.9%	113%	97.7%	84.6%	74.3%	87%	109%	102%
CSc1nc(Nc2cccc(NC(=O)/C(C#N)=C/c3c(Cl)cccc3Cl)c2)c(C#N)c(-c2cccc([N+](=O)[O-])c2)n1	37.6%	71.6%	43.2%	38.1%	11.3%	35.6%	60.8%	78.3%
CC(=O)Nc1ccc(-n2c(O)c(/C=N/NC(=O)Cc3ccccc3Nc3c(Cl)cccc3Cl)sc2=S)cc1	80.6%	104%	109%	96.5%	92.3%	95.3%	106%	105%
COc1ccc(-c2cc(Nc3ccnc(N4CCOCC4)n3)on2)cc1	55.1%	57.1%	-30.2% (active)	31.1%	24.4%	12.7%	40.4%	20.3%
CN1CCN(CCCOc2cccc3nc(Nc4ccc(Cl)c(F)c4)ccc23)CC1	38.5%	80%	25.3%	-34.1% (active)	-43.1% (active)	31.6%	55.2%	-34.7% (active)
CCOC(=O)c1c(CN2CCN(C)CC2)nc2ccc(Cl)cc2c1-c1ccccc1	74.3%	58.5%	53.5%	94.8%	47.6%	63.7%	-0.061% (active)	76.2%

Compound	growth (T-47D breast)	growth (BT-549 breast)	growth (MDA-MB-435 melanoma)	growth (SW-620 colon)	growth (MCF7 breast)	growth (HCT-116 colon)	growth (HCC-2998 colon)	growth (KM12 colon)
O=S(=O)(Nc1ccc(OC(F)F)cc1)c1ccc(-c2cnc(C3CC3)o2)cc1	48.3%	63.4%	8.1% (active)	35.2%	39.1%	65.4%	80.5%	74.1%
c1ccc(Cn2cc(-c3nc4ccccc4s3)c3cccnc32)cc1	94%	106%	104%	105%	75.4%	100%	107%	92.6%
O=C(N(c1ccccc1)c1ccccc1)n1ccc2nc(Cl)nc(Cl)c21	34.2%	47.2%	37.9%	51.1%	32.5%	49.6%	91.5%	55.7%
O=Nc1c(O)c(Cl)cc2ccccc12	-4.57% (active)	83.7%	91.8%	46.2%	49.6%	31.5%	115%	79.5%
C#CCOc1ccc2ncnc(Nc3cccc(CNC(=O)C=C)c3)c2c1	87.9% [8.25 µM]	96.4% [8.25 µM]	97.1% [8.25 µM]	107% [8.25 µM]	87% [8.25 µM]	104% [8.25 µM]	106% [8.25 µM]	109% [8.25 µM]
O=C(CN(C(=O)Cn1c(=O)n2nnnc2c2ccccc21)c1ccccc1C(F)(F)F)Nc1ccc(C(F)(F)F)cc1	101%	95.7%	105%	105%	96.1%	95.5%	106%	110%
CCN1CCN(c2nc(NCCCNc3ccnc4cc(Cl)ccc34)c3ccccc3n2)CC1	-4.69% (active)	68.7%	-81.7% (active)	9.73% (active)	23.2%	20.7%	21.9%	29.3%
O=C1Nc2cc(-c3ccc(O)cc3)ccc2/C1=C/c1ccc[nH]1	0.283% (active)	16.9%	7.05% (active)	14.1%	1.73% (active)	4.68% (active)	-13.9% (active)	2.31% (active)
FC(F)(F)c1[nH]ncc1-c1nc2ccc3n[nH]c(C#Cc4cccnc4)c3c2c2c1CCCC2	48.8%	10.3%	47.8%	19.2%	33.9%	9.04% (active)	50.4%	22.7%
Cc1cc(N2CCN(C)CC2)nc(NC2CCCC(Nc3ccnc4cc(Cl)ccc34)C2)n1 (stereo not drawn)	-48.5% (active)	-41.9% (active)	-86% (active)	2.79% (active)	-10.5% (active)	-69.6% (active)	8.13% (active)	10.4%
c1ccc(-c2c(-c3ccccc3)[n+](Cc3ccc4ccccc4c3)c(-c3ccc(-c4nc5ccccc5s4)cc3)n2Cc2ccc3ccccc3c2)cc1	-78.2% (active)	-87.5% (active)	-76.9% (active)	-78.3% (active)	-65.5% (active)	-83.5% (active)	-93.8% (active)	-88.1% (active)
CNC(=O)c1cc(Oc2ccc(NC(=O)Nc3ccc(Cl)c(OC(F)(F)F)c3)c(F)c2)ccn1	-2.82% (active)	60.4%	19.4%	43.1%	17.1%	14%	39%	13.3%
CC1C(/C=N/Nc2ccccc2)C(C#N)(C#N)C1(C#N)C#N (stereo not drawn)	79.3%	77.4%	62.5%	60.2%	82.4%	67.3%	86%	62.5%
O=C(/C=C/c1ccc(C(F)(F)F)cc1)Nc1ccc(C=C2c3ccccc3C(=O)c3ccccc32)cc1	50.3%	57.6%	6.92% (active)	65.3%	46.5%	38.3%	78.3%	25.9%
COc1cc2nc(N3CCCC3)nc(NCc3ccccc3)c2cc1OC	7.79% (active)	70.5%	6.99% (active)	55.9%	29.4%	28.2%	55.4%	96.3%
